Cruzain inh Det: qHTS Assay for Promiscuous and Specific Inhibitors of Cruzain (with detergent). Cruzipain (Trypanosoma cruzi), P25779. purified cruzain, Z-FR-AMC fluorescence, 0.01% Triton. Potency, µM, most hits filed as inhibitors. 200,000 compounds, 0.43% hits; note: nearly all actives have a fitted effect of over 40% in size
Target sequence (P25779 123-467 limits assumed): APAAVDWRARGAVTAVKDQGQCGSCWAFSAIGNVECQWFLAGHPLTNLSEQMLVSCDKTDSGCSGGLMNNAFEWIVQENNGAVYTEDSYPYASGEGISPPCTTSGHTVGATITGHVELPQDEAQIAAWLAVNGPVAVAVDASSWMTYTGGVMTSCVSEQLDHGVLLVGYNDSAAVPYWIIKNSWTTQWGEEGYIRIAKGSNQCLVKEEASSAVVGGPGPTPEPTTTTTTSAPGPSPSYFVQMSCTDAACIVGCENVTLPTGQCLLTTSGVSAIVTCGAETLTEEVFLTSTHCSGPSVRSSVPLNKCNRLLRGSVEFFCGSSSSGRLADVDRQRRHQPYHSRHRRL
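Purified cruzain (1.5 nM final) was preincubated with compounds for 15 min at room temperature in 100 mM sodium acetate pH 5.5, 5 mM DTT, 0.01% Triton X-100. Reaction started with 2 uM Z-FR-AMC; AMC fluorescence change over 60 s gave activity.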
Cruzain noTriton: qHTS Assay for Promiscuous and Specific Inhibitors of Cruzain (without detergent). Cruzipain (Trypanosoma cruzi), P25779. purified cruzain, Z-FR-AMC fluorescence, no detergent. Potency, µM, hits mostly inhibitors. 200,000 compounds, 2.3% hits. AID 1476, 2009; note: nearly all actives have a fitted effect of over 40% in size
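Detergent-free condition (0.00005% Triton X-100) in acetate buffer pH 5.5 with DTT. 1.5 nM enzyme and compound were pre-mixed 15 min, then 2 uM Z-FR-AMC substrate added; reaction progress from fluorescence change between first and third reads (60 s).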
NS1 function inh: qHTS Assay for Inhibitors of Influenza NS1 Protein Function. 270,000 compounds, 0.4% hits. Potency, µM (doses to about 46.1 µM); calls by dose curve; note: actives are rising curves; nearly all actives have a fitted effect of over 50% in size
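Read-out: OD600 growth recovery of NS1-expressing budding yeast. Cells grown overnight at 30C in -URA glucose medium, washed, resuspended and diluted 1:100 in 2% galactose assay medium, pH 6.0. Same strain lacking NS1 served as positive control.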
Papain inh: qHTS Assay for Inhibitors of Papain: Counterscreen for Cruzain Assay; shares compounds with Cruzain inh Det; purified papain, Z-FR-AMC fluorescence cleavage; Potency, µM, actives largely listed as inhibitors; 410 compounds, 41% hits; AID 2161, 2009; note: nearly all actives have a fitted effect of over 35% in size
Target sequence (P00784 whole entry, looked up): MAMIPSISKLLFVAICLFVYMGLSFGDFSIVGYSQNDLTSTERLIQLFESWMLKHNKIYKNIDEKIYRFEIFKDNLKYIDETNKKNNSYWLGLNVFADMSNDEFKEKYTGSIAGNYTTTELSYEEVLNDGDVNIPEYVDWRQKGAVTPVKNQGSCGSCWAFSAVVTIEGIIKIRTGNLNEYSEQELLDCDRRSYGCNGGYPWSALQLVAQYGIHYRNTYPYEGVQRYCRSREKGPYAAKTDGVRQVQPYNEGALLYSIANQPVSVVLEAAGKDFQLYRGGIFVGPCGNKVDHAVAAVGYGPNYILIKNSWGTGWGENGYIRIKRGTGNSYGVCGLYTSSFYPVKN
Hits are given with their value; 0 = inactive; ? = inconclusive; - = not tested or not shown. The entries come from a sample that favours hits as a whole. Unless noted, calls come from the whole dose curve; as a rule, active = well fitted curve in the direction sought with a large enough effect; inconclusive = small, poorly fitted or top-dose-only effect, or another doubt; inactive = no such curve, though single readings can be large; an effect the other way counts as inactive or inconclusive.

SMILES | Cruzain inh Det | Cruzain noTriton | NS1 function inh | Papain inh
NC(=O)CSc1nnc([C@@H](N)Cc2c[nH]c3ccccc23)o1 | 8.9µM | 10µM | 0 | 0
O=C(Nc1nccs1)c1cc2c(s1)-c1ccccc1OC2 | 0 | ? | 0 | -
CNc1nc(NN)nc(Nc2ccccc2)n1 | - | - | 0 | -
Cn1ncnc2c(=O)n(C)c(=O)nc1-2 | 1.3µM | 1.3µM | 0 | 0
CC(Oc1ccccc1)C(=O)Nc1nc2ccc(S(N)(=O)=O)cc2s1 (configuration not stated) | 0 | 0 | - | -
Clc1ccccc1-c1nn2c(-c3cc(-c4ccccc4)n[nH]3)nnc2s1 | - | - | - | 0
CCOC(=O)c1sc(-c2ccccc2)cc1N | 0 | 0 | 0 | -
CCc1ccc(NCc2cc3ccc(OC)cc3n(CC(=O)Nc3cccc(Cl)c3C)c2=O)cc1 | 0 | 0 | - | -
COc1ccccc1-c1nn2c(-c3cc(-c4ccccc4)n[nH]3)nnc2s1 | - | - | - | 35µM
CC(C)CNc1nc(C#N)nc(Nc2ccccc2)n1 | - | - | - | 1.3µM
CCOC(=O)c1ccc(N2C(=O)c3[nH]nc(-c4ccc(C)cc4)c3C2c2ccc(O)cc2)cc1 (configuration not stated) | 0 | ? | - | -
O=C(O)C(Cl)Br (configuration not stated) | 0 | 0 | - | -
CN(C)c1ccc(-c2nn3c(-c4cc(-c5ccccc5)n[nH]4)nnc3s2)cc1 | - | - | - | 0
CC(C)CCNC(=O)c1ccc(Cn2c(SCC(N)=O)nc3ccccc3c2=O)cc1 | 0 | 0 | - | -
O=C(NC(Nc1cc(C(F)(F)F)ccc1Cl)C(=O)c1ccccc1)c1ccccc1 (configuration not stated) | 0 | ? | ? | -
CC(=O)Nc1sc(N/N=C\c2ccc(O)cc2)nc1-c1cccs1 | - | - | 0 | -
Cc1ccc(Nc2sc(C(=O)c3ccccc3)c(N)c2C(=O)Nc2ccc(Cl)cc2)cc1 | 0 | ? | - | -
CCCS(=O)(=O)c1nc(S(=O)(=O)c2ccc(C)cc2)c(NCc2ccco2)s1 | 0 | 0 | 0 | -
CC(C)Nc1nc(C#N)nc(Nc2ccccc2)n1 | - | - | - | 2.2µM
CC(C)(C)OC(=O)N[C@@H](Cc1c[nH]c2ccccc12)c1nnc(SCC(N)=O)o1 | 0 | 0 | 0 | -
O=C(NCc1ccc2c(c1)OCO2)c1ccc2c(c1)N(Cc1cccc(Cl)c1)C(=O)c1ccccc1S2 | 0 | 13µM | - | 0
Cc1ccccc1-c1nc2c(=O)n(C)c(=O)nc-2n(C)n1 | - | - | - | 0
Clc1ccccc1-c1nnc2sc(-c3ccc4c(c3)OCO4)nn12 | 0 | ? | ? | -
CCCCCn1c(N2CCN(c3cccc(Cl)c3)CC2)nc2c1c(=O)[nH]c(=O)n2C | 0 | ? | 0 | -
CCOc1ccc(NC(=O)c2ccc(CNc3c(NC4CCCCC4)c(=O)c3=O)cc2)cc1 | 0 | 4µM | 0 | 0
SMILES | Cruzain inh Det | Cruzain noTriton | NS1 function inh | Papain inh
CSc1ccc(CCNC(=O)c2csc3c2CCCCC3)cc1 | 0 | ? | - | -
CC(C)(C)OC(=O)N1CCC[C@H]1C(O)(c1ccccc1)c1ccccc1 | 0 | 0 | - | -
COc1ccc(-c2nc3cnc(N4CCN(C)CC4)nc3n(Cc3ccc(F)cc3)c2=O)cc1 | 0 | 0 | - | -
C[C@H]1[C@H](O)[C@@H](C)C=CC=CC=CC=CC=CC=CC=C[C@H](O[C@@H]2O[C@@H](C)[C@H](O)[C@@H](N)[C@@H]2O)C[C@@H]2O[C@](O)(C[C@@H](O)C[C@@H](O)[C@@H](O)CC[C@@H](O)C[C@@H](O)CC(=O)O[C@H]1C)C[C@H](O)[C@H]2C(=O)O | 0 | 0 | 0 | -
Cc1ccc2nc(SCC(=O)NCc3ccco3)c(C)cc2c1 | - | - | 0 | -
Cc1cccc(Cn2cc(/C=C(/C#N)C(=O)Nc3cccc(Cl)c3)c3ccccc32)c1 | 0 | 3.2µM | - | 0
CSc1nc(NC(C)C)nc(NC(C)C)n1 | 0 | 0 | - | -
CC(C)Nc1nc(C#N)nc(NC(C)C)n1 | 11µM | 16µM | 0 | 5µM
CN(C)c1nc(C#N)nc(N(C)C)n1 | - | - | - | 11µM
COCCn1c(=O)c(CCc2ccccc2)nc2cnc(N(C)C)nc21 | 0 | ? | - | -
CCOC(=O)c1[nH]c(C)c(C(=O)NCc2ccccc2Cl)c1C | 0 | ? | - | -
CC(C)CNc1oc(-c2ccccc2Cl)nc1C#N | - | - | 0 | -
CCCCC[C@H](O)/C=C/C=C\C/C=C\C/C=C\CCCC(=O)O | 0 | 0 | - | -
CCc1ccc(-c2nc3c(=O)n(C)c(=O)nc-3n(CC)n2)cc1 | - | - | - | 0
CC(C)c1ccc(NC(=O)c2ccc(F)c(S(=O)(=O)N3CCN(c4ccccc4F)CC3)c2)cc1 | 0 | 0 | - | -
Cc1ccc(-c2nc3c(=O)n(C)c(=O)nc-3n(C)n2)cc1 | - | - | - | 0
CCN(CC)c1ccc(-c2nn3c(-c4ccccc4OC)nnc3s2)cc1 | 0 | 0 | 0 | -
Cn1nc(-c2ccccn2)nc2c(=O)n(C)c(=O)nc1-2 | - | - | 0 | -
CNc1nc(C#N)nc(Nc2ccccc2)n1 | - | - | - | 2.2µM
CCNc1nc(N2CCCC2)nc(N2CCCC2)n1 | - | - | 0 | -
Cc1ccc(NS(=O)(=O)c2ccc3nc(-c4ccccc4)[nH]c3c2)c(Cl)c1 | 0 | 0 | - | -
Cc1ccc(C)c(CN2C(=O)c3ccccc3Sc3ccc(C(=O)NCc4cccs4)cc32)c1 | 0 | ? | - | -
Cc1cc(/C=N/NC(=O)CC#N)c(C)n1-c1ccc([N+](=O)[O-])cc1 | - | - | 0 | -
O=C1OC(c2ccc(O)c(-c3ccccc3)c2)(c2ccc(O)c(-c3ccccc3)c2)c2c(Cl)c(Cl)c(Cl)c(Cl)c21 | 0 | 0 | 0 | -
CCOC(=O)c1noc2nc(C)n(Cc3cccc(C#N)c3)c(=O)c12 | 0 | 0 | - | -
SMILES | Cruzain inh Det | Cruzain noTriton | NS1 function inh | Papain inh
NCCSC(c1ccccc1)c1ccccc1 | 0 | 0 | 0 | -
COc1ccc(CNC(=O)c2ccc(-c3nc(CSc4ccccc4)c(C)o3)cc2)cc1 | 0 | 0 | - | -
CCCN(CCC)c1nc(C#N)nc(N(CCC)CCC)n1 | - | - | - | 2.5µM
CCC(c1nnnn1Cc1cccs1)N1CCN(c2nc3ccccc3s2)CC1 (configuration not stated) | 0 | ? | 0 | -
c1ccc2c3c([nH]c2c1)[C@@H]1[C@H]2CC[C@H]([C@H]4CCCN[C@H]42)N1CC3 | 0 | 0 | - | -
CCc1c(C)nc2nncn2c1Nc1ccc(C)c(F)c1 | 0 | 0 | - | -
CCOC(=O)c1c(NC(=O)CSc2nc3ccccc3s2)sc(C(C)=O)c1C | 0 | 0 | ? | -
CC(=O)OC1(C(F)(F)F)Oc2ccccc2NC1=O (configuration not stated) | 0.89µM | 1.3µM | 0 | 7.9µM
CCOC(=O)C1=C([Si](C)(C)C)c2ccccc2N(S(=O)(=O)C(F)(F)F)C1C(=O)OCC (configuration not stated) | 0 | 0 | - | -
CCCCCc1nn2cc(-c3ccccc3)nc2s1 | 0 | 0 | - | -
CC(C)=CCC[C@](C)(O[C@@H]1O[C@H](CO)[C@@H](O)[C@H](O)[C@H]1O)[C@H]1CC[C@]2(C)[C@@H]1[C@H](O)C[C@@H]1[C@@]3(C)CC[C@H](O[C@@H]4O[C@H](CO)[C@@H](O)[C@H](O)[C@H]4O[C@@H]4O[C@H](CO)[C@@H](O)[C@H](O)[C@H]4O)C(C)(C)[C@@H]3[C@@H](O)C[C@]12C | 0 | ? | - | -
CCN(CC)C(=O)c1sc(NC(=O)c2nc3ncccn3n2)c(C(=O)OC)c1C | 0 | 0 | - | -
CCN(Cc1ccccc1)c1nc2c(S(=O)(=O)c3ccccc3)nnn2c2ccc(Cl)cc12 | 0 | ? | - | 32µM
Cc1ccc(C)c(CN2C(=O)c3ccccc3Sc3ccc(C(=O)NCc4ccc5c(c4)OCO5)cc32)c1 | 0 | 20µM | - | 0
COc1cc(Nc2nn(-c3ccc(OC(F)(F)F)cc3)nc2C(C)=O)cc(OC)c1 | 0 | 0 | - | -
O=C(CNC(=O)c1ccccc1)N[C@H](C(=O)Nc1cc(C(F)(F)F)ccc1Cl)c1ccccc1 | - | - | - | 0
COc1ccc(-c2cc(C(C)=O)c(C)n2CCC(=O)Nc2ccc(C)cc2Cl)cc1 | 0 | 0 | - | -
CCOc1ccc(CCNC(=O)c2ccc(Cn3c(=O)c4cccn4c4cccnc43)cc2)cc1 | 0 | 0 | - | -
CNc1oc(/C=C/c2cc(OC)c(OC)c(OC)c2)nc1C#N | 28µM | 10µM | - | 8.9µM

From PubChem BioAssay
